Laboratory results taken from PubChem BioAssay (NCI).
This is part of a sample that, as a whole, favours compounds with a hit. Of some 79,000 tested, about 15% had one in any assay. Unmarked numbers belong to inactive results. The source made the active and inactive calls. Rule as the data show it: active = growth inhibition above about 70%; inactive = the rest.

Experiments:
[1] = NCI Yeast Anticancer Drug Screen. Data for the rad50 strain (AID 155);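 also: 0% = growth of vehicle-only cultures of the same strain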; conditions: S. cerevisiae rad50 strain growth inhibition; at 50.0 µM; stronger effect = higher value
Outline: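 Yeast carrying a defined DNA repair defect were exposed to test compounds, and growth was compared with vehicle-treated controls to give percent inhibition.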

[2] = NCI Yeast Anticancer Drug Screen. Data for the mec2-1 strain (AID 157); conditions: S. cerevisiae mec2-1 strain, at 50.0 µM, stronger effect = higher value
Outline: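 Yeast mec2-1 mutant treated with compound. Readout: growth inhibition vs vehicle controls.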

[3] = NCI Yeast Anticancer Drug Screen. Data for the cln2 rad14 strain (AID 165);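 also: 0% = growth equal to vehicle treated cultures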; conditions: S. cerevisiae cln2 rad14 strain, at 50.0 µM, stronger effect = higher value
Outline: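 cln2 rad14 yeast strain; compound exposure; growth inhibition read vs vehicle controls.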

[4] = NCI Yeast Anticancer Drug Screen. Data for the bub3 strain (AID 167); conditions: S. cerevisiae bub3 mutant strain, at 50.0 µM, stronger effect = higher value
Outline: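 Compounds were applied to a genetically altered yeast strain carrying a cell-cycle control defect. Growth inhibition was scored against vehicle-treated controls.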

[5] = NCI Yeast Anticancer Drug Screen. Data for the mlh1 rad18 strain (AID 175); conditions: S. cerevisiae mlh1 rad18 strain growth inhibition; at 50.0 µM; stronger effect = higher value
Outline: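 Yeast w/ defined DNA-repair lesions; compound exposure; growth vs vehicle controls → % inhibition.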

[6] = NCI Yeast Anticancer Drug Screen. Data for the sgs1 mgt1 strain (AID 161);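 also: 0% = growth of cultures given vehicle only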; conditions: S. cerevisiae sgs1 mgt1 strain, at 50.0 µM, stronger effect = higher value
Outline: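 Read-out: growth inhibition vs vehicle controls. Cells: mutant yeast strain deficient in DNA damage repair.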

| Structure (SMILES) | growth inhibition [1] | growth inhibition [2] | growth inhibition [3] | growth inhibition [4] | growth inhibition [5] | growth inhibition [6] [%] |
| --- | --- | --- | --- | --- | --- | --- |
| C=CC(O)CCC (stereo not given) | -8.4% | -41% | 1.3% | -1.6% | -2.7% | – |
| CCC(O)CC(CC)CO (stereo not given) | -4.1% | -2.7% | – | -12.2% | -10.1% | 4.4 |
| O=C(O)C(O)c1ccccc1 (stereo not given) | 20.2% | -7.65% | – | 11.3% | 10.7% | -5.7 |
| COc1ccc(C(C)C=O)cc1 (stereo not given) | 5.55% | -14.8% | – | -27.9% | 2.3% | -30.3 |
| O=C(Cc1nc2ccc([N+](=O)[O-])cc2nc1CC(=O)c1cccnc1)c1cccnc1 | 14.3% | 10.5% | – | -3.85% | 9.6% | -1.35 |
| CC(C)(N)COS(=O)(=O)O | -14.6% | -14.1% | – | 9.25% | -14.1% | -7.95 |
| O=C(/C=C\c1ccc(O)cc1)c1ccccc1 | 15.9% | -14.3% | – | 29.6% | 14.1% | 45.9 |
| C[N+](C)=c1ccc2nc3c(cc(Nc4ccccc4)c4ccccc43)oc-2c1 | 20.1% | 49.6% | – | 38% | 39.2% | 30.1 |
| Cc1cc(=O)cc(C)n1-c1ccccc1 | 11.9% | -5.75% | – | 12.1% | 19.2% | -15.4 |
| O=C(Cc1ccccc1)Cc1ccccc1 | -1.55% | -5% | – | -8.65% | 13.6% | -0.45 |
| O=C(O)c1ccccc1NCc1ccco1 | -14.7% | -40.9% | – | – | -5.7% | 14 |
| Nc1nc(N)c(N=Nc2ccc(C(=O)O)cc2)c(N)n1 | -3.65% | 7.35% | – | 19% | 22.4% | 3 |
| O=C1Cc2cc(O)ccc2O1 | -13.4% | -28.2% | – | -32% | -8.75% | -48.6 |
| Cc1ccc(C(=O)NC2c3ccccc3Oc3ccccc32)cc1 | -0.25% | -7.7% | – | 6.85% | -5% | 4.65 |
| N#CC1(Nc2ccc3c4c(cccc24)CC3)CCCCC1 | 0.8% | 7.2% | – | 26.2% | 12.5% | 15.1 |
| CCOC(=O)C(CCC(C)C)C(=O)OCC | -7.55% | 7.85% | – | 4.6% | 2.6% | -9.65 |
| O=C(O)c1ccc(S(=O)(=O)O)cc1 | 8.55% | 11.8% | -12.4% | 18.5% | 12.5% | – |
| CCc1ccc(/C(C#N)=C/C=C/c2ccccc2)cc1 | 8.9% | -12.2% | -2.9% | 38% | 14.7% | – |
| O/N=C/c1ccc(O)cc1O | -11.9% | -5.45% | -29.9% | – | -33.4% | – |
| COC(=O)Nc1cccc(Cl)c1OC | 8.6% | -21.4% | 2.05% | 3.55% | -6.55% | – |
| CN(C)c1ccc2nc3ccc(=N)cc-3sc2c1 | 4.55% | -19.1% | 7.45% | -15.2% | 22.4% | – |
| CC(C)C1CCCCC1O (stereo not given) | -9.15% | -9.1% | -35.5% | – | 6.8% | – |
| Oc1ccccc1O | 11.7% | 6.7% | -11.7% | -1.6% | 8.25% | – |
| CC(=O)c1ccc(N=C(C#N)C2=C(O)c3ccccc3C2=O)cc1 | 15.7% | -12.4% | 14.2% | 10.9% | 13.3% | – |
| Cc1ccc(S(=O)(=O)O)c(C)c1 | 19.3% | -4.35% | 19.9% | -0.9% | 23.8% | – |
| CCOC(=O)c1ccc(NC(=S)P(=O)(c2ccccc2)c2ccccc2)cc1 | 41.5% | 10.2% | – | 14.9% | 39.8% | – |

| Structure (SMILES) | growth inhibition [1] | growth inhibition [2] | growth inhibition [3] | growth inhibition [4] | growth inhibition [5] | growth inhibition [6] [%] |
| --- | --- | --- | --- | --- | --- | --- |
| O=C(Nc1cccc(NC(=O)Nc2cc(C(F)(F)F)ccc2Cl)c1)Nc1cc(C(F)(F)F)ccc1Cl | 18.8% | -15.8% | 19.4% | 14.9% | 11.7% | – |
| C/C(=N\O)C1(O)CCCCC1 | 28.9% | 3.55% | 13.7% | 7.45% | 15.8% | – |
| COC(=O)/C=C1\Sc2cc(F)ccc2NC1=O | -12.9% | 2.45% | -44.2% | -8.5% | -6.55% | – |
| COc1ccc2c(NCCCCCCCCNc3c4ccccc4nc4cc(OC)ccc34)c3ccccc3nc2c1 | 90.8% (active) | 91.4% (active) | 89.3% (active) | 90.8% (active) | 88.3% (active) | – |
| O=C1C=CC(=O)N1c1ccc(I)cc1Cl | 29.9% | 18.3% | 23.8% | 32.3% | 22.1% | – |
| Cc1cccc(C(=O)N(C(C)C)C(C)C)c1 | -0.9% | -4.95% | -50.8% | 26.2% | -0.35% | – |
| C#CC(C)(O)c1ccc(Cl)cc1 (stereo not given) | 14.4% | -2.15% | -7.35% | -26.4% | 2.65% | – |
| CCN(CC)CCCC(C)Nc1ccnc(/C=C/c2ccc(Cl)cc2)c1 (stereo not given) | 2.75% | -1.2% | -2.55% | -39.5% | -19% | – |
| CCO/C=C1\SC(=S)N(c2cccc(C)c2)C1=O | 11.1% | 13.7% | 13.2% | 14.9% | 16.9% | – |
| O=C(Nc1ccccc1C(=O)NCC1CC1)c1cccs1 | -13.1% | -29.9% | 5.35% | 5.9% | -1.6% | – |
| N=c1c(C(=O)OCc2ccccc2)ncc(CCl)n1O | 37.3% | 80.5% (active) | 22.9% | 73.2% (active) | 77.8% (active) | – |
| CCCC1(c2ccccc2)NC(=O)NC1=O (stereo not given) | 5.75% | 0.3% | -81.1% | 7.95% | -13.7% | – |
| CCC/C=C(/C(C)=O)C(=O)OCC | 18.9% | -4.6% | 0.2% | -19.8% | -6.75% | – |
| Cc1ccc(C)n1-c1ccsc1C(=O)NNC(=O)C(Cl)Cl | 5.9% | 13.9% | 21.1% | – | 20.7% | – |
| CC(=O)N(C)c1ccc([N+](=O)[O-])cc1 | 21.8% | -5.6% | 26.2% | 24.4% | 1.3% | – |
| O=[N+]([O-])c1ccc(O)c(S(=O)(=O)O)c1 | 8.55% | -20.6% | 15.7% | -0.45% | 4.1% | – |
| N#CCc1ccc([N+](=O)[O-])cc1 | -14.2% | 8.3% | -2.1% | 15.2% | -6.3% | – |
| O=C1N(C[P+](c2ccccc2)(c2ccccc2)c2ccccc2)CCCN1C[P+](c1ccccc1)(c1ccccc1)c1ccccc1 | 17.4% | 7.4% | 14.9% | 15.1% | 12.3% | – |
| CC(C)CCOC(=O)c1ccccc1 | -7.2% | -22.5% | -68.9% | -29.1% | -22.9% | – |
| O=C1Cc2ccccc2C(=O)O1 | 25.9% | -16.5% | -22.1% | -5.15% | 15.6% | – |
| Nc1ccc(CC(=O)O)c(N)c1 | 0.55% | -7.8% | -6.25% | 4.6% | -0.4% | – |
| O=c1c2ccccc2c(Br)c(Br)c2ccccc12 | 11.4% | -12.4% | 3.3% | 9.15% | 27.4% | – |
| Cc1ccccc1N=C(c1ccccc1)C1C(=O)c2ccccc2C1=O | -20.6% | 19.4% | 29% | 49.2% | 12.6% | – |
| CC(C)=NNc1ccc([N+](=O)[O-])cc1[N+](=O)[O-] | 35.1% | 12.8% | 25.4% | -5.75% | 44.3% | – |
| Oc1ccccc1-c1nnco1 | -1.9% | -13.8% | 4.35% | -2.15% | -8.7% | – |
